Test results reported in PubChem BioAssay (EPA / NIEHS).
Results filed as inconclusive are left out. Calls of active or inactive are those of the source. How the source made its calls: active means hit-call score of the fitted dose curve at least 0.9, where 1 is the maximum; inconclusive means response in the unintended direction; inactive means score below 0.9.

read-out: xenobiotic metabolism (CYP1A1), CYP1A1 (gene 1543); experiment: CLD_CYP1A1_48hr: CellzDirect (CLD) Gene Expression Assay for xenobiotic metabolism (CYP1A1) at 48 hours (AID 2283705)
Method: CLD_48hr is a cell-based, multiplexed-readout assay that uses hepatocyte, a human liver primary cell, with measurements taken at 48 hours after chemical dosing in a 96-well plate.CLD_CYP1A1_48hr is one of 16 assay component(s) measured or calculated from the CLD_48hr assay. It is designed to make measurements of mRNA induction, a form of inducible reporter, as detected with chemiluminescence signals by Quantitative Nuclease Protection Assay (qNPA) technology.Data from the assay component CLD_CYP1A1_48hr was analyzed at the endpoint, CLD_CYP1A1_48hr, in the positive analysis fitting direction relative to DMSO as the negative control and baseline of activity. Using a type of inducible reporter, gain-of-signal activity can be used to understand changes in the reporter gene as they relate to the gene CYP1A1. Furthermore, this assay endpoint can be referred to as a primary readout. To generalize the intended target to other relatable targets, this assay endpoint is annotated to the cyp intended target family, where subfamily is xenobiotic metabolism.
Human hepatocyte cultures were treated daily for two consecutive days with fresh dosing solutions containing appropriate concentrations of the 320 ToxCast chemicals (chemical identities were blinded to CellzDirect and other ToxCast collaborators), vehicle control (0.2% DMSO), and positive control inducers as summarized in Table 1. Due to the large number of treatment groups and chemicals examined, the ToxCast chemicals were divided into two groups (spanning two independent cultures of hepatocytes from separate donor preparations (Hu778: ToxCast plates 1 and 2; Hu776: ToxCast plates 3 and 4). Each preparation of human hepatocyte cultures was treated with respective vehicle control, medium only control, set of six positive controls/reference chemicals for the five hepatic receptor pathways, and a subset of eight of the ToxCast chemicals (indoxacarb, pyrithiobac-sodium, norflurazon, cyhalofop-butyl, methomyl, thiram, acetochlor, and propiconazole). These replicate data, coupled with internal replicates designed within the blinded ToxCast chemical library, provided additional data to evaluate interindividual differences between hepatocyte preparations and their potential impact on chemical profiles.Cell morphology and integrity were evaluated using phase-contrast microscopy as an indicator of hepatocyte cell health (Tyson & Green, 1987). Cultures for each treatment group (i.e., media, vehicle [0.2% DMSO], positive control inducers [multiple concentrations], and the ToxCast chemicals [multiple concentrations]) were observed and cell morphology was assessed relative to vehicle control cultures at each harvest time point (0, 6, 24, or 48 h). […] Images were evaluated at the conclusion of the study to assess changes in cell integrity and account for the effects of chemical exposure on uncharacteristic changes in concentration-dependent gene expression profiles. The results from these determinations of apparent cytotoxicity were annotated (yes/no) alongside the corresponding qNPA data for reference.At the conclusion of each treatment period, hepatocyte cultures (96-well) were washed with 1 volume of HBSS, lysed by addition of 25 ul ArrayPlate lysis buffer (HTG, Tucson, AZ), and 70 ul/well of Denaturation Oil, denatured by incubation at 95C for 10 min, and frozen at approximately -70C until analysis by nuclease protection assay (qNPA) (Roberts et al., 2007). For qNPA analysis, cell lysates were thawed at 50C for approximately 30 min, qNPA probes were added, and samples were incubated at 95C for 10 min to begin the detection process by denaturing the target RNA, dissociating the duplexes and secondary structure hybridization. At the conclusion of the hybridization period, S1 nuclease reagent was added to each sample to digest all nonprotected nucleotides at 50C for 60-90 min. […]

| SMILES | outcome | AC50 |
| --- | --- | --- |
| O=C(O)c1c(Cl)ccc2cc(Cl)cnc12 | inactive | – |
| Cc1c(COC(=O)[C@@H]2[C@H](/C=C(\Cl)C(F)(F)F)C2(C)C)cccc1-c1ccccc1 | – | 20 µM (active) |
| COCC(=O)N(c1c(C)cccc1C)C(C)C(=O)OC (stereo not given) | inactive | – |
| CC(C)(C)C(=O)C(Oc1ccc(Cl)cc1)n1cncn1 (stereo not given) | – | 8.65 µM (active) |
| CC1(C)C(C(=O)OC(C#N)c2cccc(Oc3ccccc3)c2)C1(C)C (stereo not given) | inactive | – |
| CCN(CC)C(=O)C(C)Oc1cccc2ccccc12 (stereo not given) | – | 27.9 µM (active) |
| Nc1c(Cl)c(Cl)nc(C(=O)O)c1Cl | inactive | – |
| COc1ccc(-c2ccccc2)cc1NNC(=O)OC(C)C | inactive | – |
| CC(C)N1C(=O)N(c2ccccc2)CSC1=NC(C)(C)C | – | 33.6 µM (active) |
| Nc1cnn(-c2ccccc2)c(=O)c1Cl | inactive | – |
| COc1cc(OC)nc(NC(=O)NS(=O)(=O)c2ncccc2OCC(F)(F)F)n1 | inactive | – |
| Cn1c(-c2ccccc2)cc(-c2ccccc2)[n+]1C | inactive | – |
| O=c1n(Cl)c(=O)n(Cl)c(=O)n1Cl | inactive | – |
| CCOc1cc(C(C)(C)C)ccc1C1COC(c2c(F)cccc2F)=N1 (stereo not given) | – | 30.3 µM (active) |
| N#Cc1c[nH]cc1-c1cccc2c1OC(F)(F)O2 | – | 31.8 µM (active) |
| CCOP(=S)(OCC)Oc1nc(Cl)n(C(C)C)n1 | – | 5.35 µM (active) |
| O=C1C2CC=CCC2C(=O)N1SC(Cl)(Cl)Cl (stereo not given) | inactive | – |
| Clc1cccc(C(Cl)(Cl)Cl)n1 | – | 3.97 µM (active) |
| CCCCC(C#N)(Cn1cncn1)c1ccc(Cl)cc1 (stereo not given) | – | 35.1 µM (active) |
| Clc1nc(Cl)nc(Nc2ccccc2Cl)n1 | inactive | – |

| SMILES | outcome | AC50 |
| --- | --- | --- |
| COC(=O)NS(=O)(=O)c1ccc(N)cc1 | inactive | – |
| CCNP(=S)(OC)O/C(C)=C/C(=O)OC(C)C (stereo not given) | – | 3.99 µM (active) |
| CC(C)N1C(=O)c2ccccc2NS1(=O)=O | inactive | – |
| CO/N=C(/C1=NOCCO1)c1ccccc1Oc1ncnc(Oc2ccccc2Cl)c1F | – | 32.4 µM (active) |
| COC(=O)N(C(=O)N1CO[C@@]2(C(=O)OC)Cc3cc(Cl)ccc3C2=N1)c1ccc(OC(F)(F)F)cc1 | – | 2.72 µM (active) |
| CNC(=O)N(C)c1nnc(C(C)(C)C)s1 | inactive | – |
| CCCN(CC)CC1COC2(CCC(C(C)(C)C)CC2)O1 (stereo not given) | – | 3.97 µM (active) |
| COCC(C)N(C(=O)CCl)c1c(C)csc1C (stereo not given) | inactive | – |
| COP(=S)(OC)Oc1ccc([N+](=O)[O-])c(C)c1 | – | 20 µM (active) |
| CCOc1nc(F)cc2nc(S(=O)(=O)Nc3c(Cl)cccc3Cl)nn12 | inactive | – |
| CCC(C)n1c(=O)[nH]c(C)c(Br)c1=O (stereo not given) | – | 8.72 µM (active) |
| CC(C)NC(=O)N1CC(=O)N(c2cc(Cl)cc(Cl)c2)C1=O | – | 12.3 µM (active) |
| Cc1ccc(N=CN(C)C=Nc2ccc(C)cc2C)c(C)c1 | – | 5.87 µM (active) |
| COCc1cnc(C2=NC(C)(C(C)C)C(=O)N2)c(C(=O)O)c1 (stereo not given) | inactive | – |
| C=C(C)CN(CC)c1c([N+](=O)[O-])cc(C(F)(F)F)cc1[N+](=O)[O-] | inactive | – |
| CC1(C)CCC(=Cc2ccc(Cl)cc2)C1(O)Cn1cncn1 (stereo not given) | – | 3.17 µM (active) |
| COC(=O)NC(=S)Nc1ccccc1NC(=S)NC(=O)OC | – | 3.32 µM (active) |
| CS(=O)(=O)c1cc(C(F)(F)F)ccc1C(=O)c1cnoc1C1CC1 | inactive | – |
| O=C(Nc1ccccc1-c1ccc(Cl)cc1)c1cccnc1Cl | – | 20 µM (active) |
| Cc1nc(N(C)C)nc(OC(=O)N(C)C)c1C | inactive | – |
